Shown are actives, neighbours in structure and some others; about 2.4% of the full set was active somewhere.
Pf Dd2 growth – blocks growth of Plasmodium falciparum Dd2 parasites | P. falciparum Dd2 growth, SYBR Green, 72 h; hits give low values | activity change, % at 10 µM | hit rate 2.3% among 94,000 | AID 1159554; in the data active = activity change below about -80%; inconclusive = no clear call, values can overlap the other calls
C diff HTS – blocks growth of Clostridium difficile. hit rate 0.25% among 86,000. AID 1259249. growth activity, negative = inhibition, % at 16 µg/mL (by protocol). Clostridium difficile clinical isolate growth, OD600, 24 h; hits give low values;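 active = mean growth activity at or below -80% and every replicate also at or below -80%; inconclusive = mean at or below -80% but some replicate above -80%; inactive = mean growth activity above -80%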;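 note: 0% = DMSO wells and -100% = levofloxacin 16 µg/mL wells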
* marks the source's active call; other numbers are inactive results; ! = not active in a repeat.

`Cc1noc(C)c1S(=O)(=O)N(C)C[C@@H]1OCc2ccccc2-c2c(n(C)c3ccccc23)C(=O)N([C@H](C)CO)C[C@@H]1C` gave Pf Dd2 growth -84* and C diff HTS -1.
For COc1ccc(-c2ccc3c(c2)[C@H]2[C@H](CCN2Cc2cncnc2)[C@H](CO)N3)cc1 the results were Pf Dd2 growth -46 and C diff HTS -8.
Screening O=C(C[C@@H]1C=C[C@H](NS(=O)(=O)c2ccc(F)cc2)[C@@H](CO)O1)NCCN1CCCCC1 returned Pf Dd2 growth 10 and C diff HTS 2.
C[C@@H]1CCCCO[C@H](CN(C)Cc2ccncc2)[C@H](C)CN([C@H](C)CO)C(=O)c2cc(NC(=O)Nc3ccc(C(F)(F)F)cc3)ccc2O1 was read as Pf Dd2 growth -84* and C diff HTS 2.
For C[C@@H]1CN([C@H](C)CO)S(=O)(=O)c2ccc(C#Cc3cccnc3)cc2O[C@H]1CN(C)C the results were Pf Dd2 growth -25 and C diff HTS -1.
For CO[C@@H]1CN(C)C(=O)c2ccc(NC(=O)c3nc4ccccc4s3)cc2OC[C@H](C)N(Cc2cccnc2)C[C@H]1C the results were Pf Dd2 growth -53 and C diff HTS 0.
COc1ccc(S(=O)(=O)N(C)C[C@@H]2Oc3c(NC(=O)Nc4cccc5ccccc45)cccc3C(=O)N([C@H](C)CO)C[C@@H]2C)cc1 was read as Pf Dd2 growth -92* and C diff HTS 3.
Screening COc1ccc(S(=O)(=O)N(C)C[C@@H]2OCCCC[C@H](C)Oc3ccc(NC(=O)C4CCCCC4)cc3C(=O)N([C@@H](C)CO)C[C@H]2C)cc1 returned Pf Dd2 growth -78 and C diff HTS 5.
For Fc1cccc(CN2[C@@H]3CNC[C@H]2C3c2ccc(-c3cccc(F)c3)cc2)c1 (stereo partly drawn) the results were Pf Dd2 growth -53 and C diff HTS -99*!.
Screening COc1ccc(S(=O)(=O)N(C)C[C@H]2Oc3c(NC(=O)Nc4ccccc4)cccc3C(=O)N([C@@H](C)CO)C[C@H]2C)cc1 returned Pf Dd2 growth -90*.
`CCCN(C)C[C@H]1Oc2ncc(-c3cccc(C#N)c3)cc2C(=O)N([C@H](C)CO)C[C@@H]1C` gave Pf Dd2 growth -65 and C diff HTS -3.
Screening CCCNC(=O)NC[C@@H]1[C@@H](c2ccc(C3=CCCC3)cc2)[C@@H](CO)N1C(C)=O returned Pf Dd2 growth 31 and C diff HTS -3.
Screening C[C@H](CO)N1C[C@H](C)[C@H](CN(C)Cc2ccc(O)cc2)OCc2ccccc2-c2c(n(C)c3ccccc23)C1=O returned Pf Dd2 growth 30 and C diff HTS 54.
C[C@@H]1CCCCO[C@@H](CN(C)S(=O)(=O)c2ccc(Cl)cc2)[C@@H](C)CN([C@H](C)CO)C(=O)c2cc(NC(=O)C3CCCCC3)ccc2O1 was read as Pf Dd2 growth -79 and C diff HTS 8.
`C/C=C/c1ccccc1[C@H]1[C@@H](C#N)N(C(=O)NC2CCCC2)[C@H]1CO` gave Pf Dd2 growth -82* and C diff HTS -3.
For COc1ccc(C#Cc2ccc([C@H]3[C@@H](CO)N4C(=O)CN(C(=O)c5ccccc5)C[C@@H]34)cc2)cc1 the results were Pf Dd2 growth -23 and C diff HTS 1.
For C[C@@H]1CCCCO[C@@H](CN(C)CC2CC2)[C@H](C)CN([C@@H](C)CO)C(=O)c2cc(NC(=O)Nc3ccc4c(c3)OCO4)ccc2O1 the results were Pf Dd2 growth -52 and C diff HTS 5.
C[C@@H]1CN([C@@H](C)CO)C(=O)c2cc(NC(=O)CCCCCC(=O)Nc3ccccc3N)ccc2O[C@@H](C)CCCCO[C@@H]1CN(C)C(=O)Nc1ccc(C(F)(F)F)cc1 was read as Pf Dd2 growth -82* and C diff HTS 14.
Screening Cc1noc(C)c1NC(=O)N(C)C[C@@H]1Oc2c(NC(=O)Nc3ccc(C(F)(F)F)cc3)cccc2C(=O)N([C@@H](C)CO)C[C@H]1C returned Pf Dd2 growth -5.
For CC(C)NC(=O)N(C)C[C@@H]1OCCCC[C@H](C)Oc2ccc(N(C)C)cc2C(=O)N([C@@H](C)CO)C[C@@H]1C the results were Pf Dd2 growth 32 and C diff HTS -6.
`CO[C@H]1O[C@H](CO)[C@@H](OC(=O)Nc2ccc3c(c2)OCO3)[C@H](OC(=O)Nc2ccccc2)[C@H]1OC(=O)Nc1ccccc1` gave C diff HTS 14.
For C[C@H](CO)N1C[C@H](C)[C@H](CN(C)S(=O)(=O)c2cccs2)Oc2c(NC(=O)C3CC3)cccc2C1=O the results were Pf Dd2 growth -1 and C diff HTS -8.
N#C[C@H]1[C@H](c2ccccc2C2=CCCCC2)[C@@H](CO)N1C(=O)C1CCOCC1 was read as Pf Dd2 growth 17 and C diff HTS -3.
`COc1ccccc1CN1CC[C@H]2[C@H](CO)Nc3ccc(-c4cccc(F)c4)cc3[C@H]21` gave Pf Dd2 growth -67 and C diff HTS -2.
For C[C@@H]1CCCCO[C@H](CN(C)CC2CC2)[C@H](C)CN([C@H](C)CO)C(=O)c2cc(NC(=O)C3CCCCC3)ccc2O1 the results were Pf Dd2 growth -83*.
For COC(=O)[C@@H]1[C@@H](CO)[C@@H]2Cn3c(ccc(-c4ccncc4)c3=O)[C@@H]2N1Cc1ccccc1F the results were Pf Dd2 growth -6 and C diff HTS 6.

Compound activity: PubChem, Broad Institute
